Shown are actives, neighbours in structure and some others; about 3.9% of the full set was active somewhere.
NTR1 ag – agonists of human NTR1, primary screen, imaging, U2OS cells, beta-arrestin-GFP, high content; activation, % at 20 µM; NTR1-U2OS beta-arrestin-GFP spot imaging, agonist mode; 330,000 compounds, 0.17% hits; Neurotensin receptor type 1 (Homo sapiens), P30989; AID 493036, 2011;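 active = activation at or above 40% of the spot to cytoplasm intensity ratio, with at least 20 cells analyzed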;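 note: 0% = DMSO without peptide and 100% = 100 nM NTR1 peptide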
ALR H2O2 inh – inhibitors of human ALR sulfhydryl oxidase, primary screen, biochemical, H2O2 detection, HRP-luminol luminescence, single point; purified ALR, DTT oxidation; inhibition, % (no concentration beside the values); 290,000 compounds, 3.8% hits; AID 485317, 2010;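 active = mean replicate inhibition above about 79%, with every replicate also reaching it, limit read from the data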
Target sequence (P55789 whole entry, looked up): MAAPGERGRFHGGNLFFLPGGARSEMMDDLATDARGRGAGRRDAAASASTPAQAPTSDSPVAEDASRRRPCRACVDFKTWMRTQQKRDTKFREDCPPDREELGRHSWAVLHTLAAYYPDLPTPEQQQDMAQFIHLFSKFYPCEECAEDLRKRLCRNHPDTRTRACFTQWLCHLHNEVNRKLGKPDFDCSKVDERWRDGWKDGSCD
SUMO HTRF inh – inhibitors of in vitro SUMOylation cascade, primary screen, biochemical, HTRF, uHTS. HTRF SUMOylation assay, SAE1/SAE2 + UBC9. SUMO-conjugating enzyme UBC9 (Homo sapiens), P63279. 290,000 compounds, 0.36% hits. inhibition, % at 35 µM; in the data active = inhibition above about 50%, passing the limit was not always enough
Target sequence (P63279 whole entry, looked up): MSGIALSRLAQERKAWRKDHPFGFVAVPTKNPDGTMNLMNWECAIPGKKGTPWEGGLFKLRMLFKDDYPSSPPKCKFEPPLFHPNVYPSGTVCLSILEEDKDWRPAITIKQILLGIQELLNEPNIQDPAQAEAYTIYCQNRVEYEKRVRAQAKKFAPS
H9c2 protect – cardioprotection against H2O2-induced cell death, primary screen, uHTS, H9c2 cells, ATPLite luminescence; AID 588492, 2011; 360,000 compounds, 0.63% hits; H9c2 cardiomyocytes, H2O2 injury protection, 2 h; protection from H2O2 cell death, % at 20 µM;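 active = compounds giving at least 50% protection of heart cells from peroxide-induced death in the single-dose screen, raw or plate-pattern-corrected value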;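 note: 0% = DMSO wells with peroxide and 100% = DMSO wells without peroxide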
Active calls of the source: *; . = no result shown.

SMILES	NTR1 ag	ALR H2O2 inh	SUMO HTRF inh	H9c2 protect
COC(=O)Nc1nc2ccc(-c3n[nH]c(=O)c4ccccc34)cc2[nH]1	2	12	16	68*
CCCn1c(NCc2cccc(OC)c2OC)nc2ccccc21	0	98*	9	-2
COc1ccccc1-c1cn[nH]c1-c1ccc(OCc2ccc([N+](=O)[O-])cc2)cc1O	10	.	12	-2
O=C1CCC/C(=N/NC(=O)c2ccc(NS(=O)(=O)c3cccs3)cc2)C1	0	82*	10	4
COc1cc(/C=C/C(=O)c2c(O)ccc3c(C)cc(=O)oc23)ccc1O	8	32	20	21
Cc1ccccc1-c1nc(CS(=O)(=O)CC(=O)NCCN2CCOCC2)c(C)o1	0	22	-5	-1
S=c1nc(-c2ccccc2)n(Cc2cccnc2)c2c1CCCC2	-1	94*	12	.
Cc1cc(NS(=O)(=O)c2ccc(NC(=O)CSc3nc4ncc(Cl)cc4[nH]3)cc2)nc(C)n1	0	100*	21	8
CCC(C(=O)NCc1ccco1)n1nc(-c2ccc(OC)cc2)ccc1=O (stereo not given)	0	2	14	3
CCS(=O)(=O)N1Cc2ccccc2CC1C(=O)Nc1nc2c(C)cccc2s1 (stereo not given)	4	0	-16	-4
CCN(CC)Cc1c(-c2ccccc2)[nH]c2ccc(C)cc2c1=O	0	97*	-6	3
CNC(=O)c1ccsc1NC(=O)c1ccc2c(c1)CCCC2	22	.	-15	-19
COc1cccc(OCC(=O)NC2CCCCC2)c1	0	-7	10	0
O=C1CCCN1CCCNc1ncnc2c1[nH]c1ccc(Cl)cc12	1	98*	4	0
O=C(NCCO)c1cc2ccccc2cc1O	-1	52	40	1
Cc1nc(SCC(=O)NC2CCS(=O)(=O)C2)c2c(C)c(C)sc2n1 (stereo not given)	4	.	.	1
COc1ccccc1CCC(=O)OCC(=O)NC1CCCC1	-1	4	.	0
Cc1nn(C)c(C(=O)Sc2ccccc2)c1[N+](=O)[O-]	2	.	11	-10
CN(C)CCCN1c2ccccc2Sc2ccc3ccccc3c21	.	.	.	-9
Cc1ccc2c(c1)c1c(n2CC(O)CN2CCOCC2)CCCC1 (stereo not given)	0	9	21	.
Nc1cccc(N=[N+]([O-])c2cccc(N)c2)c1	.	.	.	-10
CCC(=O)Nc1cccc2cccnc12	5	-3	13	16
COC(=O)c1ccc(C(=O)Nc2nnc(-c3cccnc3)o2)cc1	0	31	13	.
CCCc1nc2nc(C)c(NS(=O)(=O)c3ccc(F)cc3)c(=O)n2[nH]1	0	15	1	-8
CC(C)[N+](C)(C)CC(O)CN(c1ccccc1)c1ccccc1 (stereo not given)	-1	98*	5	4
SMILES	NTR1 ag	ALR H2O2 inh	SUMO HTRF inh	H9c2 protect
COCCOC(=O)c1[nH]c2c(c1C)C(=O)CC(c1cc(OC)ccc1OC)C2 (stereo not given)	0	-1	0	38
COCCCn1c(=S)[nH]c2sc3c(c2c1=O)CCCS3	4	99*	-9	7
O=S(=O)(c1ccc(S(=O)(=O)N(Cc2ccccc2)Cc2ccco2)cc1)N1CCCC1	-1	94*	.	-12
CCOC(=O)c1c(NC(=S)Nc2ccccc2)sc2c1CCN(CC)C2	-1	87*	28	4
COc1cccc(C(=O)NNc2c3ccccc3nc3ccccc23)c1	35	0	7	36
O=c1[nH]ncc(N/N=C\c2ccc(O)cc2O)c1Cl	2	96*	10	10
CCCCCn1c(=O)[nH]c2cc(C(=O)NCCCN(CC)CC)ccc2c1=O	-2	.	31	1
Cc1cc(N2CCOCC2)c2c(N)c(C)cc(C)c2n1	0	99*	21	2
CCC(C)c1ccc(O)c(NC(=S)NC(=O)c2cccnc2)c1 (stereo not given)	1	98*	-9	1
CCC(C(=O)NCCCN1CCN(C)CC1)n1nc(C)n2c(cc3occc32)c1=O (stereo not given)	-1	-2	-2	-3
CCN(CC)CCCn1c2c(c(SCC(=O)Nc3nc4ccccc4s3)nc1=O)CCC2	0	99*	.	1
Cc1ccc2nc(Cc3ccc(N)cc3)[nH]c2c1	0	.	-24	1
O=C(CSc1nncs1)Nc1ccc(N2CCCCC2)cc1	-1	98*	.	-20
CCN=C1SCC(=O)N1c1ccc(OC)cc1	-1	-20	-6	-3
Cc1ccccc1-c1nc(CS(=O)CC(=O)NC2CC2)c(C)o1 (stereo not given)	1	99*	8	0
COCCn1c(N)c(C(=O)NCC2CCCO2)c2nc3ccccc3nc21 (stereo not given)	4	22	91*	18
CCOC(=O)c1[nH]c2ccccc2c1NC(=O)c1ccc(S(=O)(=O)N2CCOCC2)cc1	-2	.	2	22
CCOC1=C2[C@@H](CN(S(=O)(=O)c3ccc(C)cc3)[C@H]2c2ccccc2Cl)[C@H]2C(=O)NC(=O)[C@H]2C1	.	.	.	5
O=C(O)COc1cccc(/C=C2/SC(=S)N(Cc3ccccc3)C2=O)c1	3	6	18	-6
Oc1ccccc1Nc1nc(NCC2CCCO2)c2ccccc2n1 (stereo not given)	3	99*	0	20

Assay outcomes deposited in PubChem by several laboratories.
